Laboratory results reported in PubChem BioAssay AID687001 (Broad Institute, 2013).
Potency and affinity values are given separately. The source made the active and inactive calls.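 How the source made its calls: active means signal-lowering compounds whose fitted half-maximal concentration is at or below twice the top tested dose in every run; inconclusive means runs disagree, flat 30 to 70% inhibition, or poor curve fit; inactive means the rest.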

The molecules below were run against Protein S100-A4 (Homo sapiens) (UniProt P26447) (assay: S100A4-myosin IIA binding inhibitor potency, dose response, biochemical, fluorescence polarization, cherry-picked hits (AID 687001)). Details: FP, S100A4/TAMRA-myosin IIA peptide binding; series mostly up to 11 µM.
Chain of Protein S100-A4 (Homo sapiens) (P26447 whole entry, looked up): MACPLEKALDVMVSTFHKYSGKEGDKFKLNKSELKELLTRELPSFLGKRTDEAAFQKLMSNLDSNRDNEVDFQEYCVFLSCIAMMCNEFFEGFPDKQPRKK

Structure (SMILES) | outcome
CCCC(=O)Nc1ccc(C=C(C(C)=O)C(C)=O)cc1 | inactive
O=C(c1ccccc1)N1CC2(C1)[C@H](c1ccccc1)[C@@H](CO)N2Cc1ccccn1 | inactive
CC(=O)Nc1ccc(C=NNc2nnc(NN=Cc3ccc(NC(C)=O)cc3)c3ccccc23)cc1 | inactive
COc1ccc(OC)c(S(=O)(=O)NCC(c2ccco2)N2CCc3ccccc32)c1 (centres undefined) | inactive
COc1ccc(C(C)(O)c2nc(-c3cccs3)cs2)cc1 (centres undefined) | inactive
COc1ccc2c(c1)CCC/C2=N\Nc1nc(C(=O)NN)cs1 | inactive
CCOc1ccc(NC(=O)CSc2nccn(-c3ccc4c(c3)OCCO4)c2=O)cc1 | inactive
C#CCNCCS(=O)(=O)N(Cc1ccc(Br)cc1)[C@@H](CC(C)C)C(=O)O | inactive
C[C@H]1CN([C@@H](C)CO)S(=O)(=O)c2ccc(C3=CCCCC3)cc2O[C@H]1CN(C)Cc1ccccc1 | inactive
CN(C)CC/C=C1/c2ccccc2COc2ccc(CC(=O)O)cc21 | inactive
C[C@@H]1CN([C@@H](C)CO)C(=O)c2cc(NC(=O)CCC(F)(F)F)ccc2O[C@@H]1CN(C)C(=O)Nc1ccc(F)cc1 | inactive
CCc1cccc(C)c1NC(=O)COC(=O)C1CC(=O)N(CCc2ccc(OC)c(OC)c2)C1 (centres undefined) | inactive
C[C@@H]1CCCCO[C@H](CN(C)C(=O)NC2CCCCC2)[C@@H](C)CN([C@@H](C)CO)C(=O)c2cc(NC(=O)Nc3ccc(C(F)(F)F)cc3)ccc2O1 | inactive
CCN(CC(=O)NCc1ccc(F)cc1)C(=O)/C=C/c1ccc(OC)c(S(=O)(=O)NC(C)C)c1 | inactive
CCCC(=O)Nc1ccc2c(c1)OC[C@@H](C)N(Cc1ccc(-c3ccccn3)cc1)C[C@H](C)[C@H](OC)CN(C)C2=O | inactive
COCC(=O)N1[C@@H](C#N)[C@H](c2ccc(-c3cccc(F)c3)cc2)[C@@H]1CO | inactive
Cc1noc(C)c1NC(=O)N[C@@H]1CC[C@H](CCNC(=O)C2CCOCC2)O[C@@H]1CO | inactive
CCCCN1C[C@H](CSC)[C@@H](CC(=O)Nc2ccc(Br)cc2)C1=O | inactive
O=C(COC(=O)C12CC3CC(CC(Br)(C3)C1)C2)Nc1c(F)cccc1F | inactive
Cc1ccccc1CN1CCC(n2nccc2NC(=O)CCOc2ccccc2)CC1 | inactive

Structure (SMILES) | outcome
C=CCSc1n[nH]c(-c2cccs2)n1 | inactive
COc1ccc(NC(=O)N(C)C[C@@H]2Oc3ncc(C#CC(C)(C)O)cc3C(=O)N([C@H](C)CO)C[C@@H]2C)cc1 | inactive
O=C(CCCN1C(=O)C2CC=CCC2C1=O)Nc1ccccc1F (centres undefined) | inactive
COc1ccc(NC(=O)N(C)C[C@H]2Oc3c(NC(=O)NC4CCCCC4)cccc3C(=O)N([C@H](C)CO)C[C@H]2C)cc1 | inactive
O=C(/C=C(\Nc1ccc(Cl)c(C(F)(F)F)c1)c1ccccc1)c1ccccc1 | inactive
COc1ccc(NC(=O)N(C)C[C@@H]2OCCCC[C@@H](C)Oc3ccc(NS(=O)(=O)c4ccc(Cl)cc4)cc3C(=O)N([C@H](C)CO)C[C@@H]2C)cc1 | inactive
CC(C)n1nccc1N(Cc1ccc(C#N)cc1)S(=O)(=O)c1ccccc1 | inactive
O=C(NCCC1CCCCN1S(=O)(=O)c1ccccc1)C(=O)NCC1CCCO1 (centres undefined) | inactive
O=C(NCCc1ccco1)C(=O)NCC1OCCCN1S(=O)(=O)c1cc(F)ccc1F (centres undefined) | inactive
Cc1noc(C)c1S(=O)(=O)N(C)C[C@@H]1OCCCC[C@H](C)Oc2ccc(NC(=O)C3CCCCC3)cc2C(=O)N([C@H](C)CO)C[C@H]1C | inactive
O=C(C[C@@H]1CC[C@@H](NC(=O)CC2CC2)[C@H](CO)O1)NCc1ccc(Cl)cc1 | inactive
CCC(=O)N1C[C@@H]2[C@H](c3ccccc31)[C@@H](CO)N2C(=O)CC | inactive
CCCCSc1nnc(-c2ccccc2N)c(=O)[nH]1 | inactive
CCOc1ccc(N2CC(C(=O)NNC(=O)c3ccc(Br)cc3)CC2=O)cc1 (centres undefined) | inactive
CC1NC2(C(=O)N(Cc3ccccc3)c3ccccc32)C2C(=O)N(c3ccccc3)C(=O)C12 (centres undefined) | inactive
CCOc1ccc(N(CC(=O)NCCOc2ccccc2OC)S(=O)(=O)c2ccccc2)cc1 | inactive
CCCCN(CC(=O)NC1CCCC1)C(=O)C(=O)Nc1ccc2c(c1)OCCO2 | inactive
Cn1cccc1C(=O)NNC(=O)c1ccccc1Br | inactive
O=[N+]([O-])c1ccccc1CN1CCN(S(=O)(=O)Cc2ccccc2)CC1 | inactive
